Consider 14 compounds from PubChem BioAssay (NCI).

The panel holds about 83,000 compounds, 20% with a hit somewhere; the sample as a whole holds those more often.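 Activity criterion: percent growth below 10, measured after cells in 96-well plates were exposed to a single compound concentration for 48 hours.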 A number with no mark means an inactive call. The source made the active and inactive calls.

This experiment concerns HL-60(TB) leukemia. In words: NCI-60 one-dose screen, 48 h (100 = growth as untreated, 0 = no growth, -100 = all killed). Particulars: 10 µM unless noted.
For `O=C(/C=C/c1cccc(O)c1)c1cccc(-n2cc(-c3ccc(Cl)cc3)[nH]c2=O)c1`, the growth is -6.19% (active).
Take `CCN(c1ccc(C(=O)N2CCN(c3ccccc3)CC2)cc1)S(C)(=O)=O`: the growth is 99.4%.
As for `COc1cccc(NC(=O)Nc2ccc(Oc3ncnc4[nH]c(C)c(C)c34)cc2)c1`, the growth is 88.4%.
`C=C1C(=O)O[C@H]2[C@H]1CC/C(COC(=O)NCc1ccc(Cn3c(=O)sn(-c4ccc(Cl)cc4)c3=O)cc1)=C\CC[C@@]1(C)O[C@@H]21`: the growth was -11.4% (active).
The result for `C=CCN1C(=O)/C(=c2\sc3n(c2=O)NC2C(N=3)N(CC)C(=O)N2CC)c2ccccc21` (centres undefined) reads -12.6% (active); that for `Cn1c([N+](=O)[O-])cnc1/C=C1\Oc2ccc(Br)cc2C1=O`, -12% (active).
As for `CN(C)c1ccc(C#Cc2c(F)cccc2Cl)cc1`, the growth is 79%.
The value for `O=C(N/N=C/c1ccccc1Cl)c1cccc2ccccc12` was 127%; that for `N#Cc1nc(-c2ccccc2)oc1S(=O)(=O)N1CCN(c2ccccc2)CC1` was 75.6%; that for `COc1ccc(/C=C/C(=O)c2cccc(B(O)O)c2)cc1O` was 4.3% (active).
The result for `O=[N+]([O-])c1ccc(C(Br)c2ccc([N+](=O)[O-])cc2)cc1` reads 57.6%; that for `CCN(CC)c1ccc(C2CC(c3cc(OC)c(OC)c(OC)c3)=NN2)cc1` (centres undefined), -35.1% (active).
In the case of `COc1ccc(C(C#N)=C2C=CC(=NO)C=C2)cc1`, the growth was 52.4%.
Turning to `N#CC1=C(N)Oc2c(ccc3ccccc23)C1c1cc(=O)oc2ccc(Cl)cc12` (centres undefined), the growth was -10.1% (active).
